In PubChem BioAssay (NCATS):
Inconclusive results are not listed. A call without a number means that no potency is given here. A number with no mark means an inactive call. Activity calls are given as the source filed them. Calls come from the whole dose curve; as a rule, active = well fitted curve in the direction sought with a large enough effect; inconclusive = small, poorly fitted or top-dose-only effect, or another doubt; inactive = no such curve, though single readings can be large; an effect the other way counts as inactive or inconclusive.

Tests used:
C33A = experiment: Primary qHTS to identify gynecologic anti-cancer compounds using libraries of approved drugs and bioactive compounds (AID 1345084); conditions: Gynecologic cancer cell panel viability, ATPlite luminescence, 48 h; series mostly up to 57.5 µM; note: nearly all actives have a fitted effect of over 55% in size
Summary of the method: (§1)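 ATP-based viability (ATPlite), 1,000 cells/well, 16 h pre-incubation, 48 h compound at 37 C, 5% CO2, 15 min RT before read.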

CAOV3 = experiment: as above; conditions: Gynecologic cancer cell panel viability, ATPlite luminescence, 48 h; series mostly up to 57.5 µM
Summary of the method: as §1

CASKI = experiment: as above; conditions: Gynecologic cancer cell panel viability, ATPlite luminescence, 48 h; series mostly up to 57.5 µM
Summary of the method: as §1

Es-2 = experiment: as above; conditions: Gynecologic cancer cell panel viability, ATPlite luminescence, 48 h; series mostly up to 57.5 µM
Summary of the method: as §1

HeLa = experiment: as above; conditions: Gynecologic cancer cell panel viability, ATPlite luminescence, 48 h; series mostly up to 57.5 µM
Summary of the method: as §1

Hek293T = experiment: as above; conditions: Gynecologic cancer cell panel viability, ATPlite luminescence, 48 h, control line for the selectivity index; series mostly up to 57.5 µM
Summary of the method: as §1

JEG-3 = experiment: as above; conditions: Gynecologic cancer cell panel viability, ATPlite luminescence, 48 h; series mostly up to 57.5 µM
Summary of the method: as §1

Tov-21-G = experiment: as above; conditions: Gynecologic cancer cell panel viability, ATPlite luminescence, 48 h; series mostly up to 57.5 µM
Summary of the method: as §1

Tov112D = experiment: as above; conditions: Gynecologic cancer cell panel viability, ATPlite luminescence, 48 h; series mostly up to 57.5 µM
Summary of the method: as §1

PA-1 = experiment: as above; conditions: Gynecologic cancer cell panel viability, ATPlite luminescence, 48 h; series mostly up to 57.5 µM
Summary of the method: as §1

SKOV3 = experiment: as above; conditions: Gynecologic cancer cell panel viability, ATPlite luminescence, 48 h; series mostly up to 57.5 µM
Summary of the method: as §1

[1] = qHTS assay to identify inhibitors of the type 1 interferon - major histocompatibility complex class I in skeletal muscle: Counter screen cell viability and HiBit confirmation (AID 1347412); conditions: iHSKM muscle cells + IFN-b, HiBiT or CellTiter-Glo, 24 h; for activity change, negative = inhibition: at 45.9 µM (top of the series); for all read-outs here: nearly all actives have a fitted effect of over 60% in size
Summary of the method: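 Human myoblast knock-in line, 4.0 ng/ml IFN-beta stimulation, 24 h compound treatment. Endpoints: HiBiT lytic luminescence (HLA-B level) and CellTiter Glo (ATP). Dosing 12 concentrations, 3-fold steps, 46 uM highest final.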

OV90 = experiment: Primary qHTS to identify gynecologic anti-cancer compounds using libraries of approved drugs and bioactive compounds (AID 1345084); conditions: Gynecologic cancer cell panel viability, ATPlite luminescence, 48 h; series mostly up to 57.5 µM; note: nearly all actives have a fitted effect of over 55% in size
Summary of the method: as §1
Potency is the fitted concentration of half-maximal effect.

Row | SMILES | Potency (C33A) | Potency (CAOV3) | Potency (CASKI) | Potency (Es-2) | Potency (HeLa) | Potency (Hek293T) | Potency (JEG-3) | Potency (Tov-21-G) | Potency (Tov112D) | Potency (PA-1) | Potency (SKOV3) | activity change, negative = inhibition ([1]; HiBiT) [%] | activity change, negative = inhibition ([1]; Viability) [%] | Potency (OV90) | Potency ([1]; HiBiT)
1 | CS(=O)(=O)NCC1CCC(Nc2nc3c(s2)CCSc2ccccc2-3)CC1 (configuration not stated) | inactive | inactive | inactive | inactive | inactive | inactive | inactive | inactive | inactive | – | – | – | – | – | –
2 | CN[C@H](CC(C)C)C(=O)N[C@H]1C(=O)N[C@@H](CC(N)=O)C(=O)N[C@H]2C(=O)N[C@H]3C(=O)N[C@H](C(=O)N[C@H](C(=O)O)c4cc(O)cc(O)c4-c4cc3ccc4O)[C@H](O[C@H]3C[C@](C)(N)[C@@H](O)[C@H](C)O3)c3ccc(c(Cl)c3)Oc3cc2cc(c3O[C@@H]2O[C@H](CO)[C@@H](O)[C@H](O)[C@H]2O[C@H]2C[C@](C)(NCc3ccc(-c4ccc(Cl)cc4)cc3)[C@@H](O)[C@H](C)O2)Oc2ccc(cc2Cl)[C@H]1O | inactive | inactive | inactive | inactive | inactive | inactive | inactive | inactive | inactive | inactive | inactive | – | – | – | –
3 | C=C(CCC1=C(C)[C@H]2[C@H](CC3[C@@H]4CC=C5C[C@@H](O)C[C@@H](O)[C@]5(C)C4[C@H](O)C[C@@]32C)O1)CO[C@@H]1O[C@H](CO)[C@@H](O)[C@H](O)[C@H]1O (some centres not stated) | 1.26 µM (active) | 3.55 µM (active) | 3.16 µM (active) | 3.16 µM (active) | 3.16 µM (active) | 3.16 µM (active) | – | 2.51 µM (active) | 1.12 µM (active) | 3.16 µM (active) | 2.82 µM (active) | – | – | – | –
4 | C[C@H]1Oc2cc(cnc2N)-c2c(nn(C)c2C#N)CN(C)C(=O)c2ccc(F)cc21 | inactive | inactive | inactive | inactive | inactive | inactive | inactive | – | inactive | – | – | -24.3 | -27.7 | – | –
5 | COC(=O)c1ccnc(-c2cc(C(=O)NCCc3ccccc3)ccn2)c1 | inactive | inactive | inactive | inactive | inactive | inactive | – | inactive | inactive | inactive | inactive | – | – | inactive | –
6 | Nc1nc(Nc2ccc(S(N)(=O)=O)cc2)n(C(=S)Nc2c(F)cccc2F)n1 | inactive | inactive | inactive | inactive | 15.8 µM (active) | – | inactive | – | – | inactive | inactive | – | – | inactive | –
7 | O=C(CC1C(=O)Nc2ccccc21)OC[C@H]1O[C@@H](OCCc2ccc(O)cc2)[C@H](O)[C@@H](O)[C@@H]1O (some centres not stated) | inactive | inactive | inactive | inactive | inactive | inactive | inactive | inactive | inactive | – | – | – | – | inactive | –
8 | CCOCc1cc(OC)c(-c2ccc(C[C@H](NC(=O)c3c(F)cccc3F)C(=O)O)cc2)c(OC)c1 | inactive | inactive | inactive | inactive | inactive | – | inactive | inactive | – | inactive | inactive | – | – | inactive | –
9 | O=C(O)c1ccc(CN2CCC(CN[C@@H]3C[C@H]3c3ccccc3)CC2)cc1 | inactive | inactive | inactive | inactive | inactive | inactive | – | inactive | inactive | inactive | – | – | – | inactive | –
10 | Nc1ccccc1N | 10 µM (active) | 5.62 µM (active) | 7.94 µM (active) | 11.2 µM (active) | 12.6 µM (active) | 7.94 µM (active) | – | 12.6 µM (active) | – | 14.1 µM (active) | 12.6 µM (active) | – | – | 10 µM (active) | –
11 | Cc1cc(N2CCN([C@@H]3CN[C@H](C(=O)N4CCSC4)C3)CC2)n(-c2ccccc2)n1 | inactive | inactive | inactive | inactive | inactive | inactive | – | inactive | inactive | – | – | – | – | inactive | –
12 | CCCCc1nc2cc(/C=C/C(=O)NO)ccc2n1CCN(CC)CC | 5.01 µM (active) | 8.91 µM (active) | 5.62 µM (active) | 3.16 µM (active) | 2.51 µM (active) | 3.16 µM (active) | 3.16 µM (active) | 7.94 µM (active) | 3.16 µM (active) | 0.631 µM (active) | 3.98 µM (active) | – | 3.05 | – | 1.11 µM (active)
13 | CN1CCN(C(=O)c2ccc3cc(CCNc4ncnc5ccc(C#N)cc45)ccc3c2)CC1 | inactive | inactive | inactive | inactive | inactive | inactive | – | inactive | inactive | – | – | – | 5.79 | – | –
14 | CC(C)CNCc1ccc(-c2ccccc2S(=O)(=O)N2CCCC2)cc1 | inactive | inactive | inactive | inactive | inactive | inactive | inactive | inactive | inactive | inactive | inactive | – | – | – | –
15 | O=C(c1cc2c(cc1F)OC(c1ccc(F)cc1)(c1ccc(Cl)cc1Cl)O2)N1CCOCC1 (configuration not stated) | inactive | inactive | inactive | inactive | inactive | inactive | inactive | inactive | inactive | inactive | – | – | – | – | –
16 | CC(C)[N+]1(C)C2CCC1CC(OC(=O)C(CO)c1ccccc1)C2 (configuration not stated) | inactive | inactive | inactive | inactive | inactive | inactive | inactive | inactive | inactive | – | – | – | – | inactive | –
